# A selection: hits, their analogues and other compounds. The true share with any hit is near 2.6%.
# AmpC det inh: inhibitors of E. coli AmpC beta-lactamase with detergent | purified AmpC, nitrocefin hydrolysis with detergent | actives 0.09% (n = 71,000) | AID 584 | Potency, µM (titrated, usually from 28.7 µM), for the others: top-dose activity change, negative = inhibition; active = well fitted curve in the direction sought with a large enough effect; inconclusive = small, poorly fitted or top-dose-only effect; note: % is set by controls: 0 for no effect and ±100 for the full control effect
# Target sequence (P00811 whole entry, looked up): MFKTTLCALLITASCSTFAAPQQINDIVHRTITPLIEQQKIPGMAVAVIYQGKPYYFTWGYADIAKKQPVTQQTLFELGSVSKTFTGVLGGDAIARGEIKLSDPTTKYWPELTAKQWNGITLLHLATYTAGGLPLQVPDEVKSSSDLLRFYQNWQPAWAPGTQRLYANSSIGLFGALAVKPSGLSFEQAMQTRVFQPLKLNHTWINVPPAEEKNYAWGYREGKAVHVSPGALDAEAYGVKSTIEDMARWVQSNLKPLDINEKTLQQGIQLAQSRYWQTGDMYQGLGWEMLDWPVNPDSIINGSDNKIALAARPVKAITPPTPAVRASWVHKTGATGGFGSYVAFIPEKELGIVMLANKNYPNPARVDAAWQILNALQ
#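 E. coli AmpC (5.3 nM) in 20 mM phosphate pH 7.0 with 0.01% Triton X-100, preincubated 15 min RT with compound; nitrocefin (2 uL of 800 uM stock) hydrolysis followed by 480 nm absorbance every 20 s over 4 min.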
# Prx2 Sm inh: inhibitors of Schistosoma mansoni peroxiredoxin 2. S. mansoni Prx2 activity coupled to TGR/GSH (TGR is thioredoxin glutathione reductase), NADPH fluorescence loss, qHTS. Potency, µM. actives 0.07% (n = 65,000). AID 448
#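 Coupled assay in which S. mansoni TGR passes NADPH reducing equivalents via glutathione to Prx2, which reduces H2O2. Compounds were preincubated 15 min at room temperature with 25 nM TGR/50 nM Prx2 mix. Kinetic NADPH fluorescence loss (ex 365/em 450 nm) was monitored.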
# Anthrax LT inh: inhibitors of anthrax lethal toxin internalization. Cells, anthrax lethal toxin internalization, FRET ratio (460/530). Potency, µM (doses to about 40 µM), for inactives: at the highest dose activity change, negative = inhibition, usual class: inhibitors. actives 0.67% (n = 70,000). AID 912; note: % is set by controls: 0 for no effect and ±100 for the full control effect; nearly all actives have a fitted effect of over 50% in size
# AmpC inh no det: AmpC beta-lactamase inhibition, detergent-free assay. P00811. AmpC nitrocefin hydrolysis, absorbance 480 nm, no detergent. Potency, µM (series often up to 28.7 µM), for inactives: at the top dose activity change, negative = inhibition. actives 1.8% (n = 71,000); note: % of control where 0% means no effect
#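 Enzyme, pH 7.0 phosphate. Compound titrations were pre-incubated with AmpC for 15 min at room temperature before nitrocefin (stock 800 uM) addition; product formation was recorded at 480 nm every 20 s for 4 min.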
# An asterisk follows results filed as active; ? = inconclusive; . = no result given; ! = not confirmed by another sample; [ ] = dose if it differs, or a comment. Unless noted, calls come from the whole dose curve. Potency is the fitted concentration of half-maximal effect.
SMILES,AmpC det inh,Prx2 Sm inh,Anthrax LT inh,AmpC inh no det
O=C(CSc1nnnn1-c1ccccc1)Nc1nsc(-c2ccc(Cl)cc2)n1,0.0%,>57,-13.6%,10µM*[single pt active]
Cc1onc(-c2c(F)cccc2Cl)c1C(=O)NCc1cccs1,-1.7%,>57,10.7%,-3.1%
c1ccc(CN2CCN(CCCNc3ccc4nnc(-c5ccccc5)n4n3)CC2)cc1,7.5%,>57,?,120.4%
Cc1ccc(S(=O)(=O)NCCn2c(C)cc3ccccc32)cc1,-3.5%,>57,-8.8%,15.8µM*[single pt active]
N#CCCn1c(=O)c(-c2ccccc2)nc2cnc(Oc3ccccc3)nc21,-0.5%,>57,?,10.4%
Cc1onc(-c2c(F)cccc2Cl)c1C(=O)N[C@@H]1C(=O)N2[C@H]1SC(C)(C)[C@H]2C(=O)O,0.0398µM*,>57,?,0.0251µM*
CC(C)c1ccc(C2CC(=O)N3CN(C)CSC3=C2C#N)cc1 (stereo not given),11.1%,>57,-8.4%,3.98µM*[single pt active]
Cc1nc2cc(-c3cccc(F)c3)nn2c(C)c1CCC(=O)N1CCN(c2ccccn2)CC1,10.5%,>57,-15.5%,3.98µM*[single pt active]
Cc1c(-c2ccc(O)cc2)nn(-c2ccc(O)cc2)c1-c1ccc(OCCN2CCCCC2)cc1,-3.0%,>57,15.8µM*,-19.3%
Fc1ccccc1N1CCN(CCCNc2ccc3nncn3n2)CC1,15.4%,>57,-14.1%,3.98µM*[single pt active]
Cc1nc2cc(-c3cccc(F)c3)nn2c(C)c1CCC(=O)NC(C)CCc1ccco1 (stereo not given),12.9%,.,?,130.3%
COC(=O)CSCc1nc2ccccc2[nH]c1=O,22.1%,>57,5.6%,3.98µM*[single pt active]
COc1ccc2ccccc2c1C1CC(=O)N2CN(C)CSC2=C1C#N (stereo not given),-7.0%,>57,-28.5%,25.5%
CC1=NCCc2c1[nH]c1cc(O)ccc21,1.2%,>57,?,12.6µM*!
COC(=O)CCc1nc2ccccc2[nH]c1=O,3.8%,>57,0.1%,-4.7%
CCCCSc1nc2c(cc1C#N)CCC2,-4.4%,>57,-12.6%,-6.5%
N#Cc1nc(-c2ccccc2F)oc1NCc1cccc2c1OCO2,-4.2%,>57,11.4%,13.0%
CN(C)CCNc1oc(-c2ccccc2F)nc1C#N,12.5%,>57,-7.5%,3.98µM*[single pt active]
CC1CCC(C(C)C)C(OC(=O)COC(=O)c2ccc(=O)[nH]c2)C1 (stereo not given),-7.8%,>57,12.6µM*,54.0%
CCCn1c(-c2ccc(F)cc2)nc2c(NCCCN(C)C)nc(C)nc21,12.6%,.,-29.3%,25.8%
Cc1noc(C)c1-c1ccc2ncnc(N3CCOCC3)c2c1,10.5%,>57,14.9%,24.6%
Cc1ccc(S(=O)(=O)CCC(=O)c2ccc(O)cc2O)cc1,6.7%,.,12.6µM*,12.6µM*
Cc1onc(-c2ccccc2Cl)c1C(=O)N[C@H]1C(=O)N2[C@H]1SC(C)(C)[C@H]2C(=O)O,0.002µM*,>57,2.0%[3.58 µM],0.00158µM*
N#Cc1nc(-c2ccccc2F)oc1NC1CCCCC1,10.5%,>57,?,3.98µM*[single pt active]
CCOC(=O)C1CCN(CC(O)COc2ccc(C(C)=O)cc2)CC1 (stereo not given),11.9%,>57,-10.6%,3.16µM*[single pt active]
SMILES,AmpC det inh,Prx2 Sm inh,Anthrax LT inh,AmpC inh no det
CCN1CCCC1Cn1c(-c2ccccc2)nc2c(NCCOC)nc(C)nc21 (stereo not given),11.9%,.,1.9%,24.2%
O=C(NCCN1CCCC1)c1ccc(CS(=O)(=O)c2c(Cl)cccc2Cl)o1,12.7%,>57,-9.3%,3.98µM*[single pt active]
O=C(CCOc1ccccc1)OCC(=O)c1cc2ccccc2o1,-2.7%,>57,-5.0%,0.631µM*
COc1ccc(-c2nc3cnc(N(C)C)nc3n(C3CC3)c2=O)cc1,-2.9%,>57,?,3.7%
c1ccc(-c2nnc3sc(CN4CCC5(CC4)OCCO5)cn23)cc1,-4.1%,>57,8.1%,4.8%
O=C(O)c1cc[c]([Hg][S]c2ncnc3nc[nH]c23)cc1,-7.2%[5.75 µM],0.861*,-4.7%[8 µM],-2.2%[5.75 µM]
CO[C@@H]([CH2][Hg])CN1C(=O)c2ccccc2S1(=O)=O.Cn1c(=O)c2nc[nH]c2n(C)c1=O,-2.7%[5.75 µM],1.29*,?,-15.2%[5.75 µM]
O=C(CSc1nc2c(cnn2-c2ccccc2)c(=O)[nH]1)c1ccc(Cl)cc1,-1.0%,>57,2.1%,7.94µM*
CCOC(=O)CC(SP(=S)(OC)OC)C(=O)OCC (stereo not given),6.31µM*,.,?,?
COc1ccc2c3c([nH]c2c1)C(C)=NCC3,-3.3%,>57,?,-1.1%
O=C(O)CCC/C=C\C[C@H]1[C@@H](/C=C\[C@@H](O)C2Cc3ccccc3C2)[C@H](F)C[C@H]1O,0.3%,>57,5.5%,14.0%
CCCS(=O)(=O)N1CCC(C(=O)N2CCN(Cc3ccccc3)CC2)CC1,-3.0%,>57,-9.2%,27.8%
CCCSc1nc(C)c(-c2csc(C(C#N)=C3CCCC3)n2)cc1C#N,-0.5%,>57,-12.5%,12.6µM*
O=C1c2ccccc2S(=O)(=O)N1CC(O)COc1ccc(Br)cc1 (stereo not given),6.3%,.,-25.1%,13.1%
Cc1onc(-c2c(F)cccc2Cl)c1C(=O)N[C@H]1C(=O)N2[C@H]1SC(C)(C)[C@H]2C(=O)O,0.002µM*,>25.6,3.6%[3.58 µM],0.00158µM*
COc1ccc(COC(=O)N/N=C2/C[C@@H](O)[C@@H](O)[C@@H]3[C@H]4C(=O)N(c5ccc(F)cc5F)C(=O)[C@@H]4CC[C@@H]23)cc1,.,.,-5.4%[0.32 µM],.
O=C(CN1CCC(n2nnc3cc(F)ccc32)CC1)NC1CC1,-3.4%,>57,-7.8%,3.2%
CCc1nnc(NC(=O)CSc2nnc(COc3ccccc3C)o2)s1,-3.4%,>57,-2.0%,12.6µM*[single pt active]
c1ccc2cc(NCNc3ccc4ccccc4c3)ccc2c1,10.8%[5.75 µM],>57,-12.2%[8 µM],-14.8%[5.75 µM]
COc1ccc(N(CC(=O)N2CCc3ccccc3C2)S(=O)(=O)c2c(C)[nH]c(=O)[nH]c2=O)cc1,11.1%,>57,13.7%,3.98µM*[single pt active]
O=C(CSc1nnnn1-c1ccccc1)Nc1nsc(-c2ccccc2)n1,-1.8%,>57,-23.5%,-15.1%
C/C(=C\CNc1ncnc2c1ncn2[C@@H]1O[C@@H](CO)[C@@H](O)[C@H]1O)CO,-2.9%,>57,16.0%,1.8%
O=C(O)[C@@H]1[C@@H](C(=O)NCc2ccncc2)[C@@H]2C=C[C@@H]1O2,-2.1%[5.75 µM],>57,?,7.6%[5.75 µM]
C=N[C@H](C(=O)N[C@@H]1C(=O)N2[C@@H]1SC(C)(C)[C@@H]2C(=O)O)c1ccccc1,0.158µM*,>57,?,0.126µM*
Cc1ccc(C(=O)O)cc1,9.6%,.,.,-7.7%
CO[C@@H]1CC=C2CCN3CCC4=C(CC(=O)OC4)[C@]23C1,-0.7%,>57,2.8%,-7.9%
CCOc1ccc2nc(NC(=O)CN3CCC(n4nnc5cc(F)ccc54)CC3)sc2c1,-5.2%,>57,12.6µM*,52.4%
Cc1nnc(SCC(=O)Nc2nsc(-c3ccccc3)n2)s1,-3.6%,>57,.,-11.5%

# Assay outcomes as filed in PubChem BioAssay.
